# In PubChem BioAssay (Tox21):
# Results filed as inconclusive are left out. Calls of active or inactive are those of the source. The call rests on the fitted dose curve; in most records, active means well fitted activation curve with a large enough effect in the signal ratio in the repeat runs (not every such curve was filed as active); inconclusive means weak or mixed curves, or effect the other way; inactive means no such curve, though single readings can be large or run the other way; the % refers to the signal ratio.
# Target: Peroxisome proliferator-activated receptor gamma (Homo sapiens) (UniProt P37231)
# Assay: qHTS assay to identify small molecule agonists of the peroxisome proliferator-activated receptor gamma (PPARg) signaling pathway (AID 743094)
# Settings: HEK293H PPARg-UAS-bla, beta-lactamase FRET ratio, 17 h; series mostly up to 57 µM; activation: at the top concentration
# Description: U.S. Tox21 Program National Center for Advancing Translational Sciences [NCATS] NIH Chemical Genomics Center [NCGC] U.S. Environmental Protection Agency [EPA] National Institutes of Environmental Health Sciences [NIEHS] National Toxicology Program [NTP] U.S. Food and Drug Administration [FDA] Tox21 Assay Overview: The peroxisome proliferator-activated receptors (PPARs) are lipid-activated transcription factors of the nuclear receptor superfamily with three distinct subtypes namely PPAR alpha, PPAR delta (also called PPAR beta) and PPAR gamma (PPARg). All these subtypes heterodimerize with Retinoid X receptor (RXR) and these heterodimers regulate transcription of various genes. PPAR-gamma receptor (glitazone receptor) is involved in the regulation of glucose and lipid metabolism. To identify the compounds that activate PPAR-gamma signaling, GeneBLAzer PPAR gamma UAS-bla HEK293H cell line (Invitrogen, Carlsbad, CA, USA) containing a beta-lactamase reporter gene under control of the control of an upstream activator sequence (UAS) stably integrated into HEK293H cells was used to screen Tox21 compound library.
# Tox21 Assay Protocol Summary: PPARg-bla cells were dispensed at 3000 cells/6uL/well in 1536-well black wall/clear bottom plates using a Multidrop Combi (Thermo Fisher Scientific, Waltham, MA) dispenser. After the assay plates were incubated at 37C and 5% CO2 for 5 h, 23 nL of compounds dissolved in DMSO, positive controls or DMSO only was transferred to the assay plate by a Pintool station (Kalypsys, San Diego, CA). The assay plates were incubated at 37C for 17 h. After 1 uL of LiveBLAzerTM B/G FRET substrate was added using a Bioraptr Flying Reagent Dispenser (FRD) workstation (Beckman Coulter, Indianapolis, IN, USA), the plates were incubated at room temperature for 1 h, and fluorescence intensity was measured by an Envision plate reader (PerkinElmer, Shelton, CT).
# On the % scale 0 is the no-effect control and ±100 the full control effect.
# Chain of Peroxisome proliferator-activated receptor gamma (Homo sapiens) (P37231 whole entry, looked up): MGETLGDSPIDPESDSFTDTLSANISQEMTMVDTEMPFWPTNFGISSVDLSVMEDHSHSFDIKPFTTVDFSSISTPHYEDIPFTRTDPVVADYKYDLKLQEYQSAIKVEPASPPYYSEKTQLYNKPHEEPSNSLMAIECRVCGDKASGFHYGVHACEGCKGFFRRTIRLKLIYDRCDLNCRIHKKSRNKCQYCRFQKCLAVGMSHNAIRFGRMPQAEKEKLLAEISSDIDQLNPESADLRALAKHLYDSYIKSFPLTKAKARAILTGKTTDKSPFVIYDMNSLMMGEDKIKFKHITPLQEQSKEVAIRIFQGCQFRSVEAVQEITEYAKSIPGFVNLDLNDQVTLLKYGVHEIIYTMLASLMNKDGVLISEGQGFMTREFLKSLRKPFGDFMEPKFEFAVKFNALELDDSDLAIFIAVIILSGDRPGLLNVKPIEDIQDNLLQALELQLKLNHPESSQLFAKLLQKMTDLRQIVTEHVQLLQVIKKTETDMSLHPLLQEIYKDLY
SMILES,activation,Potency
C=CCCC(=O)/C=C/C1C(C)=CCCC1(C)C (stereo not given),-0.77% (inactive),–
CCOc1ccc2ccccc2c1C(=O)N[C@@H]1C(=O)N2[C@@H]1SC(C)(C)[C@@H]2C(=O)O,2.24% [at 26.2 µM] (inactive),–
C#C[C@]1(OC(C)=O)CC[C@H]2[C@@H]3CCC4=C[C@@H](OC(C)=O)CC[C@@H]4[C@H]3CC[C@@]21C,–,inactive
CCC(C)n1ncn(-c2ccc(N3CCN(c4ccc(OC[C@H]5CO[C@](Cn6cncn6)(c6ccc(Cl)cc6Cl)O5)cc4)CC3)cc2)c1=O (stereo not given in full),-0.591% (inactive),–
CC1(C)CC(O)CC(C)(C)N1,3.09% [at 78.9 µM] (inactive),–
CCC(COC(=O)CCS)(COC(=O)CCS)COC(=O)CCS,3.81% (inactive),–
O=C(Oc1ccccc1)Oc1ccccc1,0.971% (inactive),–
O=C(O)O,-5.02% [at 7.08 µM] (inactive),–
CCOC(=O)NNc1ccc(N(CC)CC(C)O)nn1 (stereo not given),-0.984% (inactive),–
COC(=O)c1ccccc1OC,-0.715% (inactive),–
C[Si](Cl)(c1ccccc1)c1ccccc1,1.72% (inactive),–
COC(=O)Nc1nc2ccc(C(=O)c3ccccc3)cc2[nH]1,-11.8% [at 26.2 µM] (inactive),–
COC(=O)c1ccccc1C,-6.43% (inactive),–
CN1CCCCC1CCN1c2ccccc2Sc2ccc(S(C)=O)cc21 (stereo not given),–,inactive
COc1ccc(NC(=O)CC(C)=O)cc1,1.74% (inactive),–
CC[N+](CC)(CC)CCOC(=O)C(C1CCCC1)C1CCCC1,-4.62% (inactive),–
CN(C)Cc1ccccc1O,-4.51% (inactive),–
c1cnccn1,-3.57% [at 78.9 µM] (inactive),–
CC(C)(c1cc(Br)c(OCC(Br)CBr)c(Br)c1)c1cc(Br)c(OCC(Br)CBr)c(Br)c1 (stereo not given),3.54% (inactive),–
CC(CO)Oc1ccccc1 (stereo not given),-0.0101% [at 78.9 µM] (inactive),–

SMILES,activation,Potency
c1ccsc1,-0.776% (inactive),–
O=[N+]([O-])c1ccc(F)c(Cl)c1,-0.495% (inactive),–
COc1cc2nc(N3CCN(C(=O)c4ccco4)CC3)nc(N)c2cc1OC,1.32% (inactive),–
OCC(F)(F)F,-0.841% [at 78.9 µM] (inactive),–
Oc1c(I)cc(Cl)c2cccnc12,1.92% (inactive),–
CC(C)CCCCCOC(=O)CCS,-3.66% (inactive),–
OC[C@@H](O)[C@@H](O)CO,1.25% (inactive),–
O=C(O)c1cccc(C(F)(F)F)c1,4.15% (inactive),–
CCCCCCCCCCC[C@@H](C[C@@H]1OC(=O)[C@H]1CCCCCC)OC(=O)[C@H](CC(C)C)NC=O,0.125% (inactive),–
Cc1ccc(N/N=c2\c(=O)cc/c(=N\Nc3ccc(S(=O)(=O)O)cc3)c2=O)c(C)c1,-2.96% (inactive),–
Cc1c(F)c(N2CCNC(C)C2)cc2c1c(=O)c(C(=O)O)cn2C1CC1 (stereo not given),0.893% (inactive),–
CCCCCc1ccc(Cl)cc1,-6.32% (inactive),–
Cc1ccc(C(=O)O)cc1,0.167% [at 78.9 µM] (inactive),–
CCN(CCN)c1cccc(C)c1,–,inactive
C=C(C)C(=O)OCCCCCCCCCC,0.572% [at 78.9 µM] (inactive),–
Cc1cc(C(C)(C)C)c(O)c(C)c1Cn1c(=O)n(Cc2c(C)cc(C(C)(C)C)c(O)c2C)c(=O)n(Cc2c(C)cc(C(C)(C)C)c(O)c2C)c1=O,2.99% (inactive),–
CC[C@H](C)COC(=O)/C=C/c1ccc(N=Cc2ccc(OC)cc2)cc1,-2.53% (inactive),–
Nc1nc(-c2ccccc2)cs1,1.43% (inactive),–
Clc1ccnc(Cl)n1,-3.42% [at 78.9 µM] (inactive),–
COc1ccc(-c2coc3cc(O)ccc3c2=O)cc1,-1.56% (inactive),–
